Data from PubChem BioAssay AID1159580 (chemical genetic matrix, 2015).
“And” between values parts separate entries of the source, which are not always exact repeats. Equal entries are not always repeated. The campaign covered roughly 5,500 compounds. About 2,000 (36%) were called active. About 18% were inconclusive and are not listed. No stated cut-off is given here; in the data, active means normalized growth mostly below about 0.91 (no sharp cut-off); inconclusive means no clear call, values can overlap the other calls; inactive means mostly above about 0.92. The list shows a part of the results.

Experiment: chemical genetic growth profiling, strain panel (AID 1159580);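 further: tested at 20 µM; growth read once vehicle control cultures reached saturation at 30 °C; 1 = growth at the plate median or of vehicle wells; lower values mean less growth of the strain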
Settings: S. cerevisiae deletion strains, growth OD

Measured: normalized growth

CCOC(=O)C1=C[C@]2(CC)CCCN3CCc4c(n1c1ccccc41)[C@@H]32
inactive: locus YAL021C, strain ccr4, hits give low values 1.03 | locus YAL026C, strain drs2, hits give low values 1.02 | locus YAL030W, strain snc1, hits give low values 1.03 | locus YBL061C, strain skt5, hits give low values 1.02 | locus YBR009C, strain hhf1, hits give low values 1.02 | locus YBR021W, strain FUR4, hits give low values 1.02 | locus YBR023C, strain chs3, hits give low values 1.03 | locus YBR171W, strain sec66, hits give low values 1.02 | locus YBR229C, strain ROT2, hits give low values 0.957 | locus YBR231C, strain swc5, hits give low values 1.02 | locus YBR279W, strain paf1, hits give low values 1.01 | locus YCL011C, strain gbp2, hits give low values 1.03 | locus YCL016C, strain dcc1, hits give low values 1.02 | locus YCL029C, strain bik1, hits give low values 0.974 | locus YCL061C, strain MRC1, hits give low values 1.02 | locus YCL069W, strain vba3, hits give low values 1.02 | locus YCR088W, strain abp1, hits give low values 1.02 | locus YDL005C, strain med2, hits give low values 1.02 | locus YDL035C, strain GPR1, hits give low values 0.977 | locus YDL040C, strain nat1, hits give low values 1.03 | locus YDL074C, strain BRE1, hits give low values 0.928 | locus YDL101C, strain DUN1, hits give low values 0.957 | locus YDL134C, strain PPH21, hits give low values 0.998 | locus YDL185W, strain tfp1, hits give low values 0.985 | locus YDL192W, strain arf1, hits give low values 0.975 | locus YDR001C, strain nth1, hits give low values 1.03 | locus YDR069C, strain doa4, hits give low values 1.05 | locus YDR101C, strain arx1, hits give low values 0.969 | locus YDR137W, strain rgp1, hits give low values 0.967 | locus YDR150W, strain NUM1, hits give low values 0.984 | locus YDR159W, strain sac3, hits give low values 1.02 | locus YDR162C, strain NBP2, hits give low values 0.937 | locus YDR195W, strain ref2 1.07 | locus YDR297W, strain sur2, hits give low values 1.02 | locus YDR318W, strain mcm21, hits give low values 0.969 | locus YDR334W, strain swr1, hits give low values 1.03 | locus YDR335W, strain msn5, hits give low values 1.01 | locus YDR388W, hits give low values 0.97 | locus YDR392W, strain spt3, hits give low values 0.979 | locus YDR502C, strain sam2, hits give low values 0.947 | locus YEL003W, strain gim4, hits give low values 1.02 | locus YEL037C, strain rad23, hits give low values 1.01 | locus YEL061C, strain CIN8 (second series), hits give low values 1.04 | locus YEL061C, strain CIN8, hits give low values 0.979 | locus YER015W, strain faa2, hits give low values 1.03 | locus YER016W, strain bim1, hits give low values 1.01 | locus YER110C, hits give low values 0.975 | locus YER111C, strain swi4, hits give low values 1.02 | locus YER155C, strain BEM2 (second series), hits give low values 0.992 | locus YER155C, strain BEM2, hits give low values 1.01 | locus YER167W, strain BCK2, hits give low values 1 | locus YFR010W, strain ubp6, hits give low values 1.03 | locus YGL078C, strain dbp3, hits give low values 0.979 | locus YGL086W, strain mad1, hits give low values 0.948 | locus YGL167C, strain pmr1, hits give low values 1.01 | locus YGL173C, strain kem1, hits give low values 1.04 | locus YGL227W, strain vid30, hits give low values 1.03 | locus YGL240W, strain doc1, hits give low values 1.03 | locus YGL248W, strain PDE1, hits give low values 0.954 | locus YGL253W, strain hxk2, hits give low values 1.03 | locus YGR135W, strain pre9, hits give low values 1 | locus YGR252W, strain gcn5, hits give low values 1.03 | locus YHR013C, strain ard1, hits give low values 1.01 | locus YHR027C, strain rpn1, hits give low values 1.03 | locus YHR030C, strain SLT2, hits give low values 0.994 and 1.01 | locus YHR079C, strain IRE1 (second series), hits give low values 0.985 | locus YHR079C, strain IRE1, hits give low values 1.03 | locus YHR094C, strain hxt1, hits give low values 0.977 | locus YHR129C, strain ARP1, hits give low values 0.987 | locus YHR142W, strain chs7, hits give low values 1.01 | locus YHR200W, strain rpn10, hits give low values 0.979 | locus YIL066C, strain RNR3, hits give low values 0.946 | locus YIL073C, strain SPO22, hits give low values 1.02 | locus YIL125W, strain kgd1, hits give low values 0.985 | locus YIR030C, strain dcg1, hits give low values 0.981 | locus YJL092W, strain hpr5, hits give low values 1.02 | locus YJL095W, strain BCK1 (second series), hits give low values 1.01 | locus YJL095W, strain BCK1, hits give low values 0.867 and 1.02 | locus YJL115W, strain asf1, hits give low values 1.05 | locus YJL129C, strain trk1, hits give low values 1.01 | locus YJL134W, strain LCB3, hits give low values 0.991 | locus YJL154C, strain vps35, hits give low values 1.01 | locus YJL164C, strain tpk1, hits give low values 1.01 | locus YJL166W, strain qcr8, hits give low values 1.02 | locus YJL168C, strain set2, hits give low values 0.979 | locus YJL187C, strain SWE1 (second series), hits give low values 0.927 | locus YJR043C, strain POL32, hits give low values 0.941 | locus YJR066W, strain TOR1, hits give low values 0.967
